Only some compounds are listed: those with a hit (about 3.9% of all), similar ones and a draw of the others.
TPT1 inhibitor: Candida albicans TPT1 enzyme inhibitors, primary screen, biochemical, fluorescence polarization | tRNA 2'-phosphotransferase TPT1 (Candida albicans SC5314) | recombinant caTPT1, FP RNA substrate dephosphorylation | inhibition, % at 5 µM | 300,000 tested, 0.81% active | AID 1962, 2009;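 active = inhibition above the mean of all tested compounds plus 3 SD, set per screening campaign, cut at about 24% in these data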;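 also: plate controls were DMSO alone for no effect and ferristatin control at 100 nM for full effect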
Platelet DG rel: inhibitors of platelet dense granule secretion, primary screen, cell-based, MLPCN, human platelets; human platelet-rich plasma, SFLLRN dense granule ATP release, luminescence; inhibition, %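 (compounds screened at 7.5 µM in platelet-rich plasma)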; 300,000 tested, 0.22% active;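 active = mean replicate score, as percent of positive control, at or above 50; inconclusive = mean below 50 but at least one replicate at or above 50; inactive = mean and every replicate below 50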
Rtt109 Vps75: inhibitors of C. albicans Rtt109/Vps75 HAT, primary screen, biochemical, ThioGlo CoA-SH fluorescence, plate reader; purified Rtt109/Vps75, 4 h; inhibition, % at 34.9 µM; 330,000 tested, 0.16% active; AID 540336, 2011;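 active = inhibition of at least 50% in every replicate; inconclusive = best replicate reaches 50% inhibition but some replicates fall short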
PHOSPHO1 block: PubChem AID 1565; Phosphoethanolamine/phosphocholine phosphatase (Homo sapiens), Q8TCT1; recombinant PHOSPHO1, absorbance phosphatase assay; inhibition, % at 13.3 µM; 290,000 tested, 1.1% active; in the data active = inhibition above about 60%
Target sequence (Q8TCT1 whole entry, looked up): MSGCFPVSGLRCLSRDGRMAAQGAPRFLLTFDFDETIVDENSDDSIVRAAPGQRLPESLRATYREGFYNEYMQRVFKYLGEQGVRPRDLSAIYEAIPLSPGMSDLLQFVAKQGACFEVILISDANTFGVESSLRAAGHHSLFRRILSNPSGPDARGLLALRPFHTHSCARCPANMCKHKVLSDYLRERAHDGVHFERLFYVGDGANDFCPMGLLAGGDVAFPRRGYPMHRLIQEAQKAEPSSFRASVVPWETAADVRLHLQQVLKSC
WT yeast gro inh: growth inhibition of WT strain, primary screen, mitochondrial fusion inhibitor project, WT and mutant strains, chemical genetic. mitochondrial fusion phenotypic screen. inhibition, % at 10 µM. 190,000 tested, 2.1% active. AID 1362, 2008; in the data active = inhibition above about 58%; tested in S. cerevisiae
SKKanGAS inh: S. pyogenes SKKanGAS growth inhibitors in kanamycin, primary screen, streptokinase expression inhibitor project, SKKanGAS strain, BacTiter-Glo luminescence; 6 h; inhibition, % at 7.5 µM; 300,000 tested, 1.3% active;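 active = mean replicate score, as percent of positive control median, at least 50; inconclusive = mean below 50 but one replicate at or above 50; inactive = mean and every replicate below 50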;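 also: strain carries kanamycin resistance gene driven by streptokinase promoter and grows in 40 µg/ml kanamycin; loss of luminescence reflects streptokinase promoter inhibition or plain growth inhibition; 0% = median of DMSO wells and 100% = positive control at its reference dose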
Active calls of the source: *; ? = inconclusive; nt = not tested or not shown.

SMILES	TPT1 inhibitor	Platelet DG rel	Rtt109 Vps75	PHOSPHO1 block	WT yeast gro inh	SKKanGAS inh
Cn1c(N)c(C(=O)Nc2ccccc2F)sc1=S	4	nt	-3	28	nt	-3
O=C(N/C(=C/c1cccs1)C(=O)N1CCOCC1)c1cccs1	3	3	-1	60*	1	0
COc1ccc(S(=O)(=O)N2CCOCC2)cc1NC(=O)C1COc2ccccc2O1 (centres undefined)	-4	-2	23	nt	nt	-2
COc1cc2c(cc1OC)C1=C(C#N)CN(CC(=O)O)CN1CC2	1	52*	-12	0	-1	0
CC1CCC/C(=C\Nc2ccc(O)cc2)C1=O (centres undefined)	-1	0	7	70*	-35	4
Cc1cc(C)cc(OC(C)C(=O)Nc2ccc3c(c2)n(C)c(=O)n3C)c1 (centres undefined)	nt	7	9	-1	nt	-5
N#CCC(=O)Nc1ccc(C(=O)OCC(=O)NC(=O)NCc2ccco2)cc1	nt	nt	-1	nt	nt	nt
O=C(CSc1nc2ccccc2c(=O)n1-c1ccccc1Cl)NCC1CCCO1 (centres undefined)	nt	nt	-1	nt	nt	nt
CN(C)CC(C)(C)CNS(=O)(=O)c1cccc(Cl)c1Cl	0	-8	3	75*	-15	-5
C=C(C)CNC(=S)N/N=C1\CCCCc2ccccc21	0	10	6	-12	65*	-7
COc1cccc(/C=C/c2ccc3cccc(O)c3n2)c1OC	2	9	1	27	nt	86*
O=[N+]([O-])c1ccccc1S(=O)(=O)N1CCCC(C(F)(F)F)C1 (centres undefined)	1	-7	5	24	nt	19
CCN(C[C@H]1N[C@@](C)(C(=O)OC)[C@H]2C(=O)N(C)C(=O)[C@@H]12)S(=O)(=O)c1ccc(OC)cc1	nt	nt	5	nt	nt	nt
CCOc1ccc(N(C)S(=O)(=O)c2ccc(C)c(C(=O)Nc3nnc(C4CC4)s3)c2)cc1	nt	nt	-2	nt	nt	nt
CCc1nnc(NC(=O)c2ccc(COc3cccc(C)c3)o2)s1	0	6	-2	11	nt	-5
CN(C)c1ncc(C2=C(Cl)C(=O)C(N3CCCC3)=C(Cl)C2=O)s1	-3	7	13	nt	-10	77*
COc1ccc(CC(C)N2CCN(Cc3ccccc3)CC2)cc1OC (centres undefined)	0	-10	-7	15	nt	-8
CCOc1ccc(-c2nnc3ccc(SCc4ccc(C(=O)OC)o4)nn23)cc1	-2	4	14	95*	-7	-2
COc1ccc(N2CCN(C(=S)NC(=O)c3cccs3)CC2)c([N+](=O)[O-])c1	1	17	3	-74	61*	52*
O=C(NCCCc1ccncc1)C1CCC(=O)N(CCc2cccc(F)c2)C1 (centres undefined)	-4	-12	-13	44	nt	-3
O=C(CSc1ncccc1-c1nc2ccccc2[nH]1)N1CCCCC1	3	-11	-6	89*	-3	-6
COC(=O)CNC(=O)Cn1c(=O)n(Cc2ccc(F)cc2)c(=O)c2sccc21	0	3	8	19	nt	4
Cc1ccc(CSc2nc3c(c(N(C)C)n2)CCCC3)cc1	-4	1	11	-7	78*	16
O=C(Nc1ccc(Cl)c(Cl)c1)c1ccc(Cn2cc(Cl)cn2)cc1	nt	-1	-3	-31	78*	14
NC(=O)c1c(NC(=O)COC(=O)c2ccc(O)c(Cl)c2)sc2c1CCCC2	nt	nt	1	nt	nt	nt
SMILES	TPT1 inhibitor	Platelet DG rel	Rtt109 Vps75	PHOSPHO1 block	WT yeast gro inh	SKKanGAS inh
COc1ccc(N(CC(=O)NC2CCS(=O)(=O)C2)S(=O)(=O)c2ccc(Cl)c(Cl)c2)cc1 (centres undefined)	nt	nt	12	nt	nt	nt
Cc1ccc(S(=O)(=O)N2C[C@@H]3CCCC[C@@H]3[C@@H](C)[C@H]2CC(=O)c2ccccc2)cc1	nt	nt	3	nt	nt	nt
Cc1cccc(OCC(=O)Nc2ccc(C(=O)Nc3ccccc3C(=O)O)cc2)c1C	1	4	-5	8	nt	58*
COC(=O)c1sccc1NC(=S)N1CCCCC1	0	0	9	-14	14	0
O=S(=O)(c1ccc(SCc2ccccc2F)nc1)N1CCCC1	nt	nt	-8	nt	nt	nt
CC(C)c1nnc(NC(=O)CN2C(=O)c3ccccc3C2=O)s1	-2	9	-1	89*	0	-5
Clc1cccc(-c2ccc(/C=N/n3cnnc3)o2)c1	-4	-2	nt	-63	18	-9
NC(=O)NC(=O)COC(=O)c1ccc(Cl)c(S(=O)(=O)N(Cc2ccccc2)c2ccc(Cl)cc2)c1	0	11	10	21	31	26
C=CCc1cccc(/C=N/NC(=O)C(C)Nc2ccc(C)cc2)c1O (centres undefined)	0	5	11	8	6	44
Cc1cc(C)c(S(=O)(=O)/N=C2\C=C(Nc3ccc(C(=O)O)cc3)C(=O)c3ccccc32)c(C)c1	0	5	24	28	nt	112*
COc1ccc(S(=O)(=O)N(C)CC(=O)Nc2ccc3c(c2)OCO3)cc1	-3	-6	nt	45	4	0
CCO[C@H]1OC(C(=O)Nc2ccccc2)=C[C@@H](c2csc3ccccc23)[C@@H]1CCCO	-1	-5	4	30	72*	10
Cc1cc(C)c2c(c1)/C(=C/C(=O)c1ccc(Br)s1)C(=O)N2	3	9	6	10	87*	1
Cc1c(C(=O)NC2CCCCC2C)oc2ccccc12 (centres undefined)	3	-4	-11	25	nt	3
Cc1cc(NCCOCCO)n2ncc(-c3ccc(Cl)cc3)c2n1	-1	10	-11	-14	-4	-6
CC(=O)N1N=C(c2ccncc2)OC12CCCCC2	-1	-16	-1	62*	44	-1
Cc1ccc(O)c(NC(=O)c2ccc3c(c2)C(=O)N(Cc2cccnc2)C3=O)c1	0	15	7	63*	nt	4
Cc1nn(-c2ccccc2)c(N)c1N=Nc1ccc(Cl)cc1	2	-2	nt	3	81*	-15
CCn1cc(Cl)c(C(=O)N2N=C(c3ccc4ccccc4c3)CC2c2ccccc2O)n1 (centres undefined)	0	10	2	2	-19	50*
CCOC(=O)c1c(C)oc2c1c(CN1CCN(CCO)CC1)c(O)c1ccccc12	nt	nt	8	15	59*	nt
Nc1ccc(-c2nc3nc(N)nc(N)c3nc2-c2ccc(N)cc2)cc1	-1	-2	?	33	nt	62*
S=C(NCc1cccc(Cl)c1)NC1CCCCC1	0	-3	1	-3	66*	2
CCCCn1c(NS(=O)(=O)c2ccccc2)c(S(=O)(=O)c2ccc(C)cc2)c2nc3ccccc3nc21	-2	2	2	-14	12	73*
